# Results as given in the supplement of paper PMC8728848.
# The sample as a whole holds a higher share of the strongest signals than the screen did.
# B1: BT4246 (Bacteroides thetaiotaomicron), Q89ZX5 (protein)
# chain: MGSSHHHHHHENLYFQGHMASDYLDVVPPEQPNIDDAMSSPTRALGFLYSCYGGVSTDLPSAYLGEINSTTDEYVLPYSWNTDGYWGAYAFNTASSTNQDWLWGTTYQYIGQCYLFLQKLENAGSDIASDAEKEQWRAECQFLVAYYHFATLRRYGPIPITDSYIPMDTPTSEYNGRFHFDYCVDWIANQLDEAAKVLPANRTVTNEWGRATSTIAKAVKARLLLYAASPLWNGSFPYPNWQNENFETPGYGKALVSNTYDKSKWERALAACQEALTLATTSGDRELYDDDEYYSRQSLNLPFVPGVADVEDNKEFLKNVMKMRYAVSTRESEGNKEIIWGLSNQFDFYSRYPLRILKKSDGTWHAGYSGVSPTLYTFEHFYTANGKLPEKDLDFTPSSEWFESAGISSREDIIKLNVGREPRFYAWMAFDGGDYGTKFAAGSPLKLEMRNSEMHGYNPSLFNRDHSVTGFLTQKFVDPVTEFYTAGGSTSGTSAPTILFRLAELYLNVAECHAALGNTQEAIDALNPVRERAGIPKLTLADITNNMTIKDWVHNERFVELWNEGHRFFDVRRWAEGAKYFGANKREGLNAEVQSPTFEEFNKRTTVDAPYVWENRMYLNPVFYNEVYKNPQMVQAPGY
# How the values were obtained:
# Assay in all cases: glycan array binding signal (z-score within array); higher = stronger binding
# Conditions in all cases: glycan notation: IUPAC condensed, linker removed
# [1] = target: Fuc(a1-2)Gal(b1-3)GlcNAc(b1-2)Man(a1-3)[Fuc(a1-2)Gal(b1-3)GlcNAc(b1-2)Man(a1-6)]Man(b1-4)GlcNAc(b1-4)GlcNAc
# Procedure, shortened: (§1)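 Glycan array data came from 3228 arrays in the Consortium for Functional Glycomics database, and only arrays with an available protein sequence were kept. Glycan names were put into IUPAC-condensed notation, and columns mapping to the same glycan were averaged. The binding signal is a within-array Z-score, averaged across arrays of one protein sequence run at different concentrations or buffers and across linkers. A negative Z-score can be read as non-binding.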
# [2] = target: Fuc(a1-2)Gal(b1-3)[Fuc(a1-4)]GlcNAc(b1-2)Man(a1-3)[Fuc(a1-2)Gal(b1-3)[Fuc(a1-4)]GlcNAc(b1-2)Man(a1-6)]Man(b1-4)GlcNAc(b1-4)[Fuc(a1-6)]GlcNAc(b1-4)[Fuc(a1-6)]GlcNAc
# Procedure, shortened: as §1
# [3] = target: Fuc(a1-2)Gal(b1-4)GlcNAc(b1-3)Gal(b1-4)GlcNAc(b1-2)Man(a1-3)[Fuc(a1-2)Gal(b1-4)GlcNAc(b1-3)Gal(b1-4)GlcNAc(b1-2)Man(a1-6)]Man(b1-4)GlcNAc(b1-4)GlcNAc
# Procedure, shortened: as §1
# [4] = target: Fuc(a1-2)[Gal(a1-3)]Gal(b1-4)GlcNAc(b1-2)Man(a1-3)[Fuc(a1-2)[Gal(a1-3)]Gal(b1-4)GlcNAc(b1-2)Man(a1-6)]Man(b1-4)GlcNAc(b1-4)GlcNAc
# Procedure, shortened: as §1
# [5] = target: Fuc(a1-2)[GalNAc(a1-3)]Gal(b1-4)GlcNAc(b1-3)Gal(b1-4)GlcNAc(b1-3)Gal(b1-4)GlcNAc
# Procedure, shortened: as §1
# [6] = target: Fuc(a1-2)[GalNAc(a1-3)]Gal(b1-4)[Fuc(a1-3)]GlcNAc
# Procedure, shortened: as §1
# [7] = target: Fuc(a1-3)[Gal(b1-4)]GlcNAc(b1-2)Man
# Procedure, shortened: as §1
# [8] = target: Fuc(a1-3)[Gal(b1-4)]GlcNAc(b1-2)Man(a1-3)[Fuc(a1-3)[Gal(b1-4)]GlcNAc(b1-2)Man(a1-6)]Man(b1-4)GlcNAc(b1-4)GlcNAc
# Procedure, shortened: as §1
# [9] = target: Gal(a1-3)[Gal(a1-4)]Gal(b1-4)GlcNAc
# Procedure, shortened: as §1
# [10] = target: Gal(b1-3)GalNAc(b1-4)Gal(b1-4)Glc
# Procedure, shortened: as §1
# [11] = target: Gal(b1-3)[Fuc(a1-4)]GlcNAc(b1-3)Gal(b1-4)[Fuc(a1-3)]GlcNAc
# Procedure, shortened: as §1
# [12] = target: Gal(b1-3)[Neu5Ac(b2-6)]GalNAc
# Procedure, shortened: as §1
# Gal(b1-4)GlcNAc = target: Gal(b1-4)GlcNAc
# Procedure, shortened: as §1
# [13] = target: Gal(b1-4)GlcNAc(a1-6)Gal(b1-4)GlcNAc
# Procedure, shortened: as §1
# [14] = target: Gal(b1-4)GlcNAc(b1-2)Man(a1-3)[Man(a1-6)]Man(b1-4)GlcNAc(b1-4)GlcNAc
# Procedure, shortened: as §1
# [15] = target: Gal(b1-4)GlcNAc(b1-2)[Gal(b1-4)GlcNAc(b1-6)]Man(a1-6)[Gal(b1-4)GlcNAc(b1-2)Man(a1-3)]Man(b1-4)GlcNAc(b1-4)[Fuc(a1-6)]GlcNAc
# Procedure, shortened: as §1
# [16] = target: Gal(b1-4)GlcNAc(b1-3)Gal(b1-4)GlcNAc(b1-2)[Gal(b1-4)GlcNAc(b1-3)Gal(b1-4)GlcNAc(b1-6)]Man(a1-6)[Gal(b1-4)GlcNAc(b1-3)Gal(b1-4)GlcNAc(b1-2)Man(a1-3)]Man(b1-4)GlcNAc(b1-4)GlcNAc
# Procedure, shortened: as §1
# [17] = target: Gal(b1-4)GlcNAc(b1-3)Gal(b1-4)GlcNAc(b1-2)[Gal(b1-4)GlcNAc(b1-3)Gal(b1-4)GlcNAc(b1-6)]Man(a1-6)[Gal(b1-4)GlcNAc(b1-3)Gal(b1-4)GlcNAc(b1-2)Man(a1-3)]Man(b1-4)GlcNAc(b1-4)[Fuc(a1-6)]GlcNAc
# Procedure, shortened: as §1
# [18] = target: Gal(b1-4)GlcNAc(b1-3)Gal(b1-4)GlcNAc(b1-3)Gal(b1-4)GlcNAc(b1-2)Man(a1-3)[Gal(b1-4)GlcNAc(b1-3)Gal(b1-4)GlcNAc(b1-3)Gal(b1-4)GlcNAc(b1-2)Man(a1-6)]Man(b1-4)GlcNAc(b1-4)[Fuc(a1-6)]GlcNAc
# Procedure, shortened: as §1
# [19] = target: Gal(b1-4)GlcNAc(b1-3)Gal(b1-4)GlcNAc(b1-6)[Gal(b1-3)]GalNAc
# Procedure, shortened: as §1
# Gal(b1-6)Gal = target: Gal(b1-6)Gal
# Procedure, shortened: as §1
# [20] = target: GalNAc(b1-4)GlcNAc(b1-2)Man
# Procedure, shortened: as §1
# GalNAc3S(b1-4)GlcNAc = target: GalNAc3S(b1-4)GlcNAc
# Procedure, shortened: as §1
# Glc(b1-6)Glc = target: Glc(b1-6)Glc
# Procedure, shortened: as §1
# [21] = target: GlcNAc(a1-4)Gal(b1-4)GlcNAc(b1-3)Gal(b1-4)GlcNAc
# Procedure, shortened: as §1
# [22] = target: GlcNAc(a1-4)Gal(b1-4)GlcNAc(b1-3)Gal(b1-4)[Fuc(a1-3)]GlcNAc(b1-3)Gal(b1-4)[Fuc(a1-3)]GlcNAc
# Procedure, shortened: as §1
# [23] = target: GlcNAc(b1-2)Man(a1-3)[GlcNAc(b1-4)][GlcNAc(b1-2)Man(a1-6)]Man(b1-4)GlcNAc(b1-4)[Fuc(a1-6)]GlcNAc
# Procedure, shortened: as §1
# [24] = target: GlcNAc(b1-3)Gal(b1-3)GalNAc
# Procedure, shortened: as §1
# [25] = target: GlcNAc(b1-3)Gal(b1-4)GlcNAc(b1-2)Man(a1-3)[GlcNAc(b1-3)Gal(b1-4)GlcNAc(b1-2)Man(a1-6)]Man(b1-4)GlcNAc(b1-4)GlcNAc
# Procedure, shortened: as §1
# [26] = target: GlcNAc(b1-3)Gal(b1-4)GlcNAc(b1-3)Gal(b1-4)GlcNAc(b1-2)Man(a1-3)[GlcNAc(b1-3)Gal(b1-4)GlcNAc(b1-3)Gal(b1-4)GlcNAc(b1-2)Man(a1-6)]Man(b1-4)GlcNAc(b1-4)[Fuc(a1-6)]GlcNAc
# Procedure, shortened: as §1
binder,measurement,setting,value
B1,glycan array binding signal (z-score),[1],3.2
same,glycan array binding signal (z-score),[2],-0.111
same,glycan array binding signal (z-score),[3],0.084
same,glycan array binding signal (z-score),[4],2.43
same,glycan array binding signal (z-score),[5],0.74
same,glycan array binding signal (z-score),[6],-2.1
same,glycan array binding signal (z-score),[7],0.571
same,glycan array binding signal (z-score),[8],-0.536
same,glycan array binding signal (z-score),[9],0.656
same,glycan array binding signal (z-score),[10],2.02
same,glycan array binding signal (z-score),[11],-0.234
same,glycan array binding signal (z-score),[12],-0.388
same,glycan array binding signal (z-score),Gal(b1-4)GlcNAc,-1.31
same,glycan array binding signal (z-score),[13],-0.67
same,glycan array binding signal (z-score),[14],2.35
same,glycan array binding signal (z-score),[15],-0.607
same,glycan array binding signal (z-score),[16],2.71
same,glycan array binding signal (z-score),[17],0.32
same,glycan array binding signal (z-score),[18],0.125
same,glycan array binding signal (z-score),[19],-0.514
same,glycan array binding signal (z-score),Gal(b1-6)Gal,0.501
same,glycan array binding signal (z-score),[20],-0.775
same,glycan array binding signal (z-score),GalNAc3S(b1-4)GlcNAc,1.88
same,glycan array binding signal (z-score),Glc(b1-6)Glc,-2.27
same,glycan array binding signal (z-score),[21],-0.394
same,glycan array binding signal (z-score),[22],3.11
same,glycan array binding signal (z-score),[23],2.52
same,glycan array binding signal (z-score),[24],-0.081
same,glycan array binding signal (z-score),[25],0.802
same,glycan array binding signal (z-score),[26],-0.16
